# Screening data from PubChem.
# Sampled rows, rich in hits. Any-hit rate of the full collection: about 9.2%.
# HTT ATP protect – protects HTT-Q103 PC12 cells, measured by ATP; AID 1471; PC12 HTT-Q103 induced, cytoprotection, ATP luminescence, 40 h; 0.14% of 230,000 active; Potency, µM (highest dose often 56.4 µM), inactives show cytoprotection (ATP increase), usual class: activators; active = well fitted curve in the direction sought with a large enough effect; inconclusive = small, poorly fitted or top-dose-only effect, or another doubt; inactive = no such curve, though single readings can be large; an effect the other way counts as inactive or inconclusive; note: % of control where 0% means no effect; nearly all actives have a fitted effect of over 45% in size
#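 Cells were plated at 1500 per well in phenol red-free DMEM with 5% equine and 5% calf serum. Tebufenozide (100 nM final) and compounds were added, then ATPlite reagent, and luminescence was read.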
# JMJD2E inh – inhibitors of human JMJD2E histone demethylase; B2RXH2; JMJD2E catalytic domain, FDH-coupled NADH fluorescence (FDH is formaldehyde dehydrogenase); Potency, µM (series often up to 57.1 µM), for inactives: at the highest dose activity change, negative = inhibition, most hits filed as inhibitors; 1.6% of 230,000 active;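 note: 0% = wells with enzyme and -100% = buffer wells without enzyme; nearly all actives have a fitted effect of over 50% in size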
# Target sequence (B2RXH2 1-337 limits assumed): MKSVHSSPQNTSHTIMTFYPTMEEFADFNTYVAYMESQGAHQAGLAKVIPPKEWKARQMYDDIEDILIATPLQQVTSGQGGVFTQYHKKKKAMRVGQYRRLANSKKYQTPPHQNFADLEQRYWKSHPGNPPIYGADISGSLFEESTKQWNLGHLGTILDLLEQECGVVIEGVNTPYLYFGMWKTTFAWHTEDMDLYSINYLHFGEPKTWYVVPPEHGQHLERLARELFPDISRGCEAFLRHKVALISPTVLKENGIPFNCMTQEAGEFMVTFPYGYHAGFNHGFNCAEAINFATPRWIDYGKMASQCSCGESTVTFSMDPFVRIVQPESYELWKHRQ
# HTT aggregate – reduces HttQ103-GFP aggregates in PC12 cells. PC12 HttQ103-GFP aggregates, Acumen cytometry, 40 h. Potency, µM (highest dose often 46.1 µM), for the others: top-dose activity change, negative = inhibition, hits mostly inhibitors. 1.1% of 220,000 active. AID 1688; active = well fitted curve in the direction sought with a large enough effect; inconclusive = small, poorly fitted or top-dose-only effect, or another doubt; inactive = no such curve, though single readings can be large; an effect the other way counts as inactive or inconclusive; note: % is set by controls: 0 for no effect and ±100 for the full control effect; nearly all actives have a fitted effect of over 60% in size
#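 PC12 cells stably carrying ecdysone-inducible HTT exon 1 Q103–GFP were induced with tebufenozide (100 nM final) and treated with library compounds in titration. GFP aggregates in lysates were counted by laser scanning cytometry.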
# HPGD block – blocks human HPGD enzyme activity | 4.3% of 150,000 active | Potency, µM, for inactives: at the highest dose activity change, negative = inhibition, actives largely listed as inhibitors | P15428 | purified HPGD, NADH fluorescence kinetic, PGE2 substrate; note: % is set by controls: 0 for no effect and ±100 for the full control effect
# Target sequence (P15428 whole entry, looked up): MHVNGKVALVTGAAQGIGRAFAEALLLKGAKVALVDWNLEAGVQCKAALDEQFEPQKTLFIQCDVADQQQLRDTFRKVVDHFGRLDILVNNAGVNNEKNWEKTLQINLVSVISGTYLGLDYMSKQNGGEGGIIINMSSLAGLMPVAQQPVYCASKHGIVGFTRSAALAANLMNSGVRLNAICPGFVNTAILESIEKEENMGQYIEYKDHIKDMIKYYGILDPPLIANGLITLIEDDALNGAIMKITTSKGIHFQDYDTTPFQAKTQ
#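 20 nM HPGD preincubated 15 min at room temperature with compound in 50 mM Tris-HCl pH 8, 0.01% Tween 20. Started with 1 mM NAD+ and 30 uM prostaglandin E2; NADH fluorescence (360/450 nm) read 5 times over 30-s intervals, last minus first.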
# ALDH1A1 inh – ALDH1A1 (human) enzyme inhibition; 7.3% of 220,000 active; Potency, µM (highest dose often 75.3 µM), for the others: top-dose activity, negative = inhibition, usual class: inhibitors; Purified ALDH1A1, NADH fluorescence, propionaldehyde substrate;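 note: plate controls were no enzyme wells and a reference inhibitor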
# LMNA splice mod – changes lamin A minigene splicing in HeLa cells. HeLa LMNA splicing GFP/RFP minigene ratio, 48 h. Potency, µM (doses to about 46.1 µM), for the others: top-dose ratio change, negative = inhibition, most hits filed as inhibitors. 0.01% of 200,000 active. AID 1487; active = well fitted inhibition curve with a large enough effect in the signal ratio, with a control signal flat, not every such curve was filed as active; inconclusive = small, poorly fitted or top-dose-only effect, or effect the other way, or a change in a side signal; the % refers to the signal ratio; note: % is set by controls: 0 for no effect and ±100 for the full control effect
#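 Read-out is the ratio of GFP to DsRed2 object intensity, acquired by 488 nm laser-scanning cytometry on HeLa lamin A-EGFP minigene reporter cells. Compound incubation 48 hrs at 37 °C in Opti-MEM with 2% FBS; DMSO 0.5% final.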
# * hit, by the source's call; ? = inconclusive; / = not tested or not shown; ! = a repeat was not active; [ ] = another dose, or the depositor's remark. Unless noted, calls come from the whole dose curve; as a rule, active = well fitted inhibition curve with a large enough effect (not every such curve was filed as active); inconclusive = small, poorly fitted or top-dose-only effect, or another doubt; inactive = no such curve, though single readings can be large or run the other way. Potency is the fitted concentration of half-maximal effect.
SMILES,HTT ATP protect,JMJD2E inh,HTT aggregate,HPGD block,ALDH1A1 inh,LMNA splice mod
C#CCOc1ccc(Br)cc1/C=N/O,-3%,10%,-7%,14µM*,0%,18%
N#CC1=C(N)NC(=S)C(C(N)=O)C1c1ccc([N+](=O)[O-])cc1 (centres undefined),-39%,?,?,/,-17%,/
COCCOC(=O)C1=C(C)NC(SCC(=O)NC(C)(C)C)=C(C#N)C1c1ccco1 (centres undefined),-25%,-25%,-4%,16µM*,6%,-2%
O=C(O)/C(=C\c1ccccc1Cl)c1ccc(S(=O)(=O)N2CCCCC2)s1,4%[10 µM],-3%,-3%,/,?,-24%
O=C1OCC(c2ccccc2)=C1c1ccc(S(=O)(=O)N2CCOCC2)s1,-3%,-4%,21%,?,20µM*,9%
Cc1ccc(NC(=O)OCc2cc(-c3ccccc3)on2)cc1,-10%[1.9 µM],5%,13%[9.22 µM],/,2%,7%[46 µM]
CCN(CC)S(=O)(=O)c1ccc(N2CCOCC2)c(NC(=O)COc2ccccc2)c1,-19%,?,-4%,/,0.22µM*,-15%[46 µM]
CC(=O)NCC(=O)NNC1CC(=O)N(c2cccc(Cl)c2)C1=O (centres undefined),7%[10 µM],9%,-5%[9.22 µM],/,/,/
CC(C)(C)N1C(=O)c2ccc(C(=O)NCc3ccco3)cc2C1=O,-13%,7%,-8%,-14%,8.9µM*,10%
N/C(=N\OC(=O)CCCCCN1C(=O)c2ccccc2C1=O)c1ccccc1,20%[10 µM],-7%,-31%,13µM*,?,-13%
Cc1ccc(NC(=O)c2cc(S(=O)(=O)NCCC3=CCCCC3)ccc2F)cc1,?,-5%,15%,-21%,22µM*,?
COCCn1c(C)cc(O)c(C(c2ccc(OC)cc2)N2CCCCC2)c1=O (centres undefined),/,/,/,/,/,1%[46 µM]
Nn1c(=O)c2ccccc2n2c(SCc3ccc(C(F)(F)F)cc3)nnc12,1%,-1%,-23%,11µM*,22µM*,-2%
COC(=O)c1nnc(C(=O)NCc2ccccc2)c2[nH]c3ccc(OC)cc3c12,?,2%,/,-1%,-3%,/
O=c1cc(-c2ccc(O)c(-c3c(O)cc(O)c4c(=O)cc(-c5ccc(O)cc5)oc34)c2)oc2cc(O)cc(O)c12,/,-24%,-19%,14µM*,?,-2%
O=C(NCCCCCNC(=O)c1ccco1)c1ccco1,6%,-3%,-2%,-14%,28µM*,5%
O=C(C1CCC(CNS(=O)(=O)c2cccs2)CC1)N1CCN(c2ccc(Cl)cc2)CC1 (centres undefined),/,/,/,/,/,-3%[46 µM]
Cn1c(=O)c2c(SCc3cccnc3)nc(CC(C)(C)C)nc2n(C)c1=O,1%,1%,-20%,-18%,0.89µM*,?
Cn1cccc1C(=O)N1CCC2(CC1)CCN(c1ncccn1)CC2,-61%,/,/,-9%,-4%,/
Cc1ccccc1OCC(=O)OCC(=O)Nc1ccc(N2CCOCC2)cc1,4%,2%,-4%,/,-5%,?
CCN(C(=O)Cn1cnc2onc(-c3ccc(F)cc3)c2c1=O)c1ccc(OC)cc1,/,/,/,/,/,5%[46 µM]
O=C1NC(=O)C(c2ccccc2[N+](=O)[O-])=C1Nc1ccc(O)c(Cl)c1,13µM*!,-2%,/,-14%,28µM*!,?
Cc1cc2cc(CNC(=O)Nc3cccc(Cl)c3)ccc2n1C,3%[10 µM],?,-14%,-13%,22µM*,-13%
CC(C)C[C@@H](CC(=O)N[C@@H](CCC(=O)O)CC(=O)O)NC(=O)[C@@H]1CNCC[C@H]1NC(=O)C[C@@H](NC(=O)C[C@H](Cc1c[nH]c2ccccc12)NC(=O)[C@@H]1CNCC[C@H]1N)C(C)C,-14%[1.9 µM],-20%,/,-5%,-16%,/
Cc1sc2c(c1C)CN(Cc1ccncc1)CN2C(=O)c1ccco1,-7%,?,6%,-22%,25µM*,-7%
SMILES,HTT ATP protect,JMJD2E inh,HTT aggregate,HPGD block,ALDH1A1 inh,LMNA splice mod
Cc1ccc(/C=C/C2=CC3(C)CC2(C)C(c2ccc(C)cc2)CC3=O)cc1 (centres undefined),-3%[10 µM],/,/,/,?,/
Nc1ncnc2c1ncn2C[C@@H](O)C(=O)O,-13%[10 µM],/,/,-8%,18%[13.5 µM],/
NC(=O)c1c(NC(=O)CCCC(=O)O)sc2c1CCCCCC2,/,-5%,7%,28µM*,6%,?
CC1(C)CC(=O)C(C(C2=C(O)CC(C)(C)CC2=O)c2ccc(Cl)c([N+](=O)[O-])c2)C(=O)C1 (centres undefined),15%[10 µM],4%,11%[9.22 µM],/,-2%,4%[46 µM]
Cc1ccc(Nc2c(-c3ccccn3)nc3ccc(C)cn23)cc1,-44%[10 µM],4%,11µM*,/,-6%,/
O=C(Cn1cccc1)N1CCN(C(c2ccccc2)c2ccccc2)CC1,8%[10 µM],4%,-7%,-15%,?,-9%
Cc1ccc(NC(=S)NNC(=O)c2ccc(N3CCOCC3)c([N+](=O)[O-])c2)cc1C,7%[10 µM],-2%,13%,-13%,4µM*,4%
C[C@@]12C(=O)OC(=O)[C@@]1(C)[C@H]1CC[C@@H]2O1,-51%,/,/,/,/,/
Cc1cc(C(F)(F)F)n(-c2nc(C(=O)N/N=C/c3ccc(F)cc3)cs2)n1,-54%,10%,?,28µM*,?,?
CCOC(=O)C1CCN(c2ncnc3c2nnn3Cc2ccccc2Cl)CC1,-10%[10 µM],-9%,13%[9.22 µM],/,?,15%[46 µM]
C(=N\N1CCN(c2ccccn2)CC1)/c1ccco1,-11%[10 µM],-8%,-3%,/,18µM*,/
N#Cc1c(NC(=O)c2ccccc2Cl)n(Cc2ccccc2)c2nc3ccccc3nc12,-18%[10 µM],?,?,?,?,-27%
COc1cccc(/C=N/NC(=O)Cn2nc([N+](=O)[O-])cc2C)c1,16%[10 µM],3%,19%[9.22 µM],/,/,/
Cn1c2c(c(=O)n(C)c1=O)C(CC(=O)Nc1ccccc1)C(=O)N2 (centres undefined),-7%[0.074 µM],-3%,5µM*,-7%,15%,6%
O=C(Cc1cccc([N+](=O)[O-])c1)NCc1nc2cccnc2n1Cc1ccc(F)cc1,/,/,/,/,/,4%[46 µM]
CN1C(=O)N(C)C2=NNC=NC2(O)C1=O (centres undefined),-21%,?,/,?,?,/
Cc1cccc(NC(=S)NC2CCCCCC2)c1C,-1%[10 µM],-8%,1%,-10%,-6%,?
Cc1sc(NC(=O)CSc2nnc(C)c(=O)[nH]2)c(C#N)c1C,-6%,3%,6%,-17%,14µM*,0%
CC(=O)NC(CCS(C)(=O)=O)C(=O)Nc1ccc2c(c1)OCO2 (centres undefined),/,-7%,1.1µM*,-6%,14%,-14%
O=C(NC1CCCCCCC1)c1cc(F)c(F)cc1Cl,-50%,0%,-17%,/,-13%,1%[46 µM]
Cc1ccc(C(=S)N2CCN(Cc3ccccc3)CC2)cc1,5%,-14%,-8%,/,?,?
O=C1CCCC2=C1C1(O)C(=O)c3ccccc3C1(O)O2 (centres undefined),-8%[10 µM],-5%,-10%,-2%,4µM*,23%
Cc1cccc(NCc2ccc(O)c3ncccc23)c1C,13%[10 µM],-14%,8%[9.22 µM],/,10µM*,?
